# Columns and labels:
# [1] = molecular target: CDK3/Cyclin E (Homo sapiens) (UniProt P24864+Q00526); settings: at 1 µM;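 further: each figure is a mean percent inhibition of the CDK3/cyclin E complex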
# [2] = molecular target: Cyclin-dependent kinase 4 (Homo sapiens) (UniProt P11802); settings: at 0.1 µM
# [3] = molecular target: Cyclin-dependent kinase 4 (Homo sapiens) (UniProt P11802); settings: at 1 µM
# [4] = molecular target: Cyclin-dependent kinase 5 (Homo sapiens) (UniProt Q00535); settings: at 0.1 µM
# [5] = molecular target: Cyclin-dependent kinase 5 (Homo sapiens) (UniProt Q00535); settings: at 1 µM
# [6] = molecular target: Cyclin-dependent kinase 6 (Homo sapiens) (UniProt Q00534); settings: at 0.1 µM
# [7] = molecular target: Cyclin-dependent kinase 6 (Homo sapiens) (UniProt Q00534); settings: at 1 µM
# [8] = molecular target: Dual specificity protein kinase CLK2 (Homo sapiens) (UniProt P49760); settings: at 0.1 µM
# [9] = molecular target: Dual specificity protein kinase CLK2 (Homo sapiens) (UniProt P49760); settings: at 1 µM
# [10] = molecular target: Dual specificity protein kinase CLK3 (Homo sapiens) (UniProt P49761); settings: at 0.1 µM
# [11] = molecular target: Dual specificity protein kinase CLK3 (Homo sapiens) (UniProt P49761); settings: at 1 µM
# [12] = molecular target: Dual specificity tyrosine-phosphorylation-regulated kinase 1A (Homo sapiens) (UniProt Q13627); settings: at 0.1 µM
# [13] = molecular target: Dual specificity tyrosine-phosphorylation-regulated kinase 1A (Homo sapiens) (UniProt Q13627); settings: at 1 µM
# [14] = molecular target: Dual specificity tyrosine-phosphorylation-regulated kinase 1B (Homo sapiens) (UniProt Q9Y463); settings: at 0.1 µM
# [15] = molecular target: Dual specificity tyrosine-phosphorylation-regulated kinase 1B (Homo sapiens) (UniProt Q9Y463); settings: at 1 µM
# [16] = molecular target: T1, Dual specificity tyrosine-phosphorylation-regulated kinase 2 (Homo sapiens) (UniProt Q92630); settings: at 0.1 µM
# T1 sequence (whole entry): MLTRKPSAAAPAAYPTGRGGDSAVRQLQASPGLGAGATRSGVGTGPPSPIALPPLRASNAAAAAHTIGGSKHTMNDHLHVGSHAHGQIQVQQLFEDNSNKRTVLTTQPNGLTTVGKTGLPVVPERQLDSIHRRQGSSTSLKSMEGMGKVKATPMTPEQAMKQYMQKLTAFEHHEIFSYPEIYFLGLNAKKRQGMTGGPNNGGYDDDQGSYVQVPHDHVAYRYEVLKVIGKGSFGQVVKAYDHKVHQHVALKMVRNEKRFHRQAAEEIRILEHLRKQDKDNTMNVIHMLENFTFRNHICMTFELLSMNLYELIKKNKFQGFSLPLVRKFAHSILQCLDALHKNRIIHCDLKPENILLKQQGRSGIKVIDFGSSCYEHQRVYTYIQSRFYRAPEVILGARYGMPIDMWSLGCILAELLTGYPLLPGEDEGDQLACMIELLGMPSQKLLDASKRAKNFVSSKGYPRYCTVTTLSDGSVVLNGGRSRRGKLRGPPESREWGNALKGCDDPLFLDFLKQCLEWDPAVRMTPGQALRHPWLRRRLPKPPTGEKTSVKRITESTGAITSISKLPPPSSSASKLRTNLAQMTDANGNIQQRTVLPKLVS
# [17] = molecular target: T1, Dual specificity tyrosine-phosphorylation-regulated kinase 2 (Homo sapiens); settings: at 1 µM
# [18] = molecular target: Glycogen synthase kinase-3 alpha (Homo sapiens) (UniProt P49840); settings: at 0.1 µM
# [19] = molecular target: Glycogen synthase kinase-3 alpha (Homo sapiens) (UniProt P49840); settings: at 1 µM
# [20] = molecular target: Glycogen synthase kinase-3 beta (Homo sapiens) (UniProt P49841); settings: at 0.1 µM;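 further: values are mean percent inhibition of GSK3B activity, from the GSK Published Kinase Inhibitor Set (PKIS) screening dataset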
# Glycogen synthase kinase-3 beta (Homo sapiens), sequence (P49841 whole entry, looked up): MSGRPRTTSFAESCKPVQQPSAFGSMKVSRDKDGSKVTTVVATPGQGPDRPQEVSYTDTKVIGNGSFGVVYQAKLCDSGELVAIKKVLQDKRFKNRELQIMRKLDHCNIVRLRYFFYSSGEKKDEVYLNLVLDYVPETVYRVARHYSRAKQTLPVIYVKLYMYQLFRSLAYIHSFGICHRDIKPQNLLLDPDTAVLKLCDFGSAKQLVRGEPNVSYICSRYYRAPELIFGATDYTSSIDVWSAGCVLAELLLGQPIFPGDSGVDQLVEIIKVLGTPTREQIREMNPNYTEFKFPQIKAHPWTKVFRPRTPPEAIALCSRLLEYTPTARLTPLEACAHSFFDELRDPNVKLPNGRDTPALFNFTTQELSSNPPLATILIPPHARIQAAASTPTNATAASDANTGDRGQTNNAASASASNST
# Cyclin-dependent kinase 4 (Homo sapiens), sequence (P11802 whole entry): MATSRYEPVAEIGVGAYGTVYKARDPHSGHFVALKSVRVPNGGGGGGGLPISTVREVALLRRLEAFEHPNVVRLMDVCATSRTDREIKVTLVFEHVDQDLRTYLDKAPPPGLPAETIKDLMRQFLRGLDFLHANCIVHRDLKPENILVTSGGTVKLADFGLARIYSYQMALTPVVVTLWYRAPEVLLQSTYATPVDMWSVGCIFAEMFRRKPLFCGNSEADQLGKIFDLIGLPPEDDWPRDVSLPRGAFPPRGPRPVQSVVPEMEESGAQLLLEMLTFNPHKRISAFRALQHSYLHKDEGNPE
# Dual specificity tyrosine-phosphorylation-regulated kinase 1B (Homo sapiens), sequence (Q9Y463 whole entry, looked up): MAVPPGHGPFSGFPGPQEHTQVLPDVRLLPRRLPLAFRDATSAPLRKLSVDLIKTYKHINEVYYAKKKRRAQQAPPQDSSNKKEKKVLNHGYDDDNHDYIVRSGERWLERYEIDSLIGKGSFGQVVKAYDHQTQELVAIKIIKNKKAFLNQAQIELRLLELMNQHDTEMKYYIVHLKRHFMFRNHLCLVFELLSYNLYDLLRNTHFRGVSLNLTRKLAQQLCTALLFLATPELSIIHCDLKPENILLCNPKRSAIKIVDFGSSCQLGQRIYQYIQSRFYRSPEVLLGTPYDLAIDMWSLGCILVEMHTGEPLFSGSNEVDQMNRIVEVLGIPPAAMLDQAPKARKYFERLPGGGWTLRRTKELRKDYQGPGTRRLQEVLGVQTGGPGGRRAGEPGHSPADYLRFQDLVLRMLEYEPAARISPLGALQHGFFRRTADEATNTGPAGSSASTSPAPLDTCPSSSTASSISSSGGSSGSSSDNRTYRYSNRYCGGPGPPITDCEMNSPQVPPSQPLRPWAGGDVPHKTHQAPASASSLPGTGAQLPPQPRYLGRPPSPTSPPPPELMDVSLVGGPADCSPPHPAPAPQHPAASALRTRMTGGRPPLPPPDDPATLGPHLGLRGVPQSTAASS
# Glycogen synthase kinase-3 alpha (Homo sapiens), sequence (P49840 2-483 limits assumed): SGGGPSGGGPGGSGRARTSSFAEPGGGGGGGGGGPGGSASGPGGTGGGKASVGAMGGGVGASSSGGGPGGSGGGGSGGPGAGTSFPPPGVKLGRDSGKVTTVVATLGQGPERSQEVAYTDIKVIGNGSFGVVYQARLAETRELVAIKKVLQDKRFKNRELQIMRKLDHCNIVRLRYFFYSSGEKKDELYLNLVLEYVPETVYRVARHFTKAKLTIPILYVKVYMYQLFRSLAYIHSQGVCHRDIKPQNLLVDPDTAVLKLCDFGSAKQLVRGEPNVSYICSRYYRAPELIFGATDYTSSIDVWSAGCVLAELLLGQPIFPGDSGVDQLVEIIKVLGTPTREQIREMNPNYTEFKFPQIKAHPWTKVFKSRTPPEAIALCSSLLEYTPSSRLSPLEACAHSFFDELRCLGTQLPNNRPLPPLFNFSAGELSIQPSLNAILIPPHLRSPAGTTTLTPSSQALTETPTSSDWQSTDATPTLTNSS
# Dual specificity protein kinase CLK2 (Homo sapiens), sequence (P49760 whole entry, looked up): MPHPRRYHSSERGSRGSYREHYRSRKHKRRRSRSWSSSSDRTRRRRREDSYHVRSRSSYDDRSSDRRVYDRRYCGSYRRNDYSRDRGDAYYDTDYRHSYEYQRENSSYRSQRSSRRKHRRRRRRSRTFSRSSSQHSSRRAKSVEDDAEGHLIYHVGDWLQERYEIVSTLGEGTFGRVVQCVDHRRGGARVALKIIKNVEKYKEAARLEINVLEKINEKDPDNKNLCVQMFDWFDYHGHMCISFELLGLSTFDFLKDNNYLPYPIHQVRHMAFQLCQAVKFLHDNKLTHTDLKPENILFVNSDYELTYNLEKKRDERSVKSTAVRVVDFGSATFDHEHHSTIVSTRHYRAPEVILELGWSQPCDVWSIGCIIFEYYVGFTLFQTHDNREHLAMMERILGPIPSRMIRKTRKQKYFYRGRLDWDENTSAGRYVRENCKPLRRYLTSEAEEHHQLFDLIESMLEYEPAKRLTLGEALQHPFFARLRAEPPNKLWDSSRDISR
# Cyclin-dependent kinase 6 (Homo sapiens), sequence (Q00534 whole entry): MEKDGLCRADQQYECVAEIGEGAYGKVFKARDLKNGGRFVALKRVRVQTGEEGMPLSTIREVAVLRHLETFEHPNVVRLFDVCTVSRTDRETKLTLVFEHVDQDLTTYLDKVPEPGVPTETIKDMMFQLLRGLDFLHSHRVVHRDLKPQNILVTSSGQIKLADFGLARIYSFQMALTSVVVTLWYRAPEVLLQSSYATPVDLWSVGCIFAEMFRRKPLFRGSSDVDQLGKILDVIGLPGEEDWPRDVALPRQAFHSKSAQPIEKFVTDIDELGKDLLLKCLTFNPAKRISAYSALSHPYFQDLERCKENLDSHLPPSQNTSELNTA
# Cyclin-dependent kinase 5 (Homo sapiens), sequence (Q00535 whole entry, looked up): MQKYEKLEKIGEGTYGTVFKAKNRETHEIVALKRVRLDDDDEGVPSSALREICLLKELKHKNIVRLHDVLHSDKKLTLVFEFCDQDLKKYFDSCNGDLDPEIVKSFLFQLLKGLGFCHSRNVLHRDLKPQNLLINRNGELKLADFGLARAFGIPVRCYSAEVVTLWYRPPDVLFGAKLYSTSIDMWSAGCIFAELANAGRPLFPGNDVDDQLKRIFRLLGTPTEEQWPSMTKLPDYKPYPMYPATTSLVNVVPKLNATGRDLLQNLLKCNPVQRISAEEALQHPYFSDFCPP
# Dual specificity protein kinase CLK3 (Homo sapiens), sequence (P49761 whole entry, looked up): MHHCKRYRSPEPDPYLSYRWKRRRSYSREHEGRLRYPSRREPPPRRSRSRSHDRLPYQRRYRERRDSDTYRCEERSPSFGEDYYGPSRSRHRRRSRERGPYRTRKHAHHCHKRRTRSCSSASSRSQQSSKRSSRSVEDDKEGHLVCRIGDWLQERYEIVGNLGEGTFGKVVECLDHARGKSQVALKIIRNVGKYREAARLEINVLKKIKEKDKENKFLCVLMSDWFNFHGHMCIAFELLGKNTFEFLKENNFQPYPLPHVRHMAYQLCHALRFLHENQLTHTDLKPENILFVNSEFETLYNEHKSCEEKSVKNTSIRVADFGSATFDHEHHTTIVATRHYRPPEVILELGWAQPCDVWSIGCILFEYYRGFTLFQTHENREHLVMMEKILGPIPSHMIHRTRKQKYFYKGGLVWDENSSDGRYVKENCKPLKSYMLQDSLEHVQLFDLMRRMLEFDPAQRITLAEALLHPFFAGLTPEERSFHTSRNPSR
# CDK3/Cyclin E (Homo sapiens), sequence (P24864 whole entry, looked up): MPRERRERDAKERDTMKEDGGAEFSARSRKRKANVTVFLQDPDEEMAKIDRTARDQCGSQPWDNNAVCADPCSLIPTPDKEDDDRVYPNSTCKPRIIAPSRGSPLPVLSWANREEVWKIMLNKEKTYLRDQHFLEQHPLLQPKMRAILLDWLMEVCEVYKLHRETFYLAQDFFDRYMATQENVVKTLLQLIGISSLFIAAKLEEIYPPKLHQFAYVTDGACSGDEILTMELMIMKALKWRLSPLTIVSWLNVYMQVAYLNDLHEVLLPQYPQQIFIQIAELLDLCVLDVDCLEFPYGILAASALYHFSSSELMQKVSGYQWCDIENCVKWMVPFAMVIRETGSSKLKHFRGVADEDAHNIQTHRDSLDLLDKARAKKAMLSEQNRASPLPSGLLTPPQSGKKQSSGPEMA
# CDK3/Cyclin E (Homo sapiens), sequence (Q00526 whole entry, looked up): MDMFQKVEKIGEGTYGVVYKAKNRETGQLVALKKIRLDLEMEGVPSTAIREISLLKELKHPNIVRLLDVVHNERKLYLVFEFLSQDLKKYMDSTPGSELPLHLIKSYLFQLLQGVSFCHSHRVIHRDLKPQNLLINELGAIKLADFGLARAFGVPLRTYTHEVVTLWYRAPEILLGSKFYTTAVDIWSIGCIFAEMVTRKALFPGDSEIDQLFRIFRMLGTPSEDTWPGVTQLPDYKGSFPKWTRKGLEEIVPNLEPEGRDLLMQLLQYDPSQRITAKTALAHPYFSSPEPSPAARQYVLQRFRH
SMILES,inhibition [1],inhibition [2],inhibition [3],inhibition [4],inhibition [5],inhibition [6],inhibition [7],inhibition [8],inhibition [9],inhibition [10],inhibition [11],inhibition [12],inhibition [13],inhibition [14],inhibition [15],inhibition [16],inhibition [17],inhibition [18],inhibition [19],inhibition [20]
CCn1c(-c2nonc2N)nc2c(C#CC(C)(C)O)nc(O[C@@H](CN)c3ccccc3)cc21,-0.03%,1.37%,4.92%,2.41%,4.69%,-4.5%,3.24%,10.2%,56.3%,-1.43%,1.71%,1.79%,7.95%,2.3%,9.96%,-1.27%,0.08%,52.7%,86.1%,53.4%
NS(=O)(=O)c1ccc(N/C=C2\C(=O)Nc3ccc4ncsc4c32)cc1,94.7%,30.7%,64.6%,60.7%,72.8%,36.8%,69%,11.6%,64.1%,1.81%,9.47%,21.7%,74.4%,9.26%,44.9%,6.51%,29%,25.2%,62.8%,26.1%
COc1cccc(-n2ncc3c(N/N=C/c4ccncc4)ncnc32)c1,49.4%,16.5%,52.6%,39.7%,78.8%,15.4%,51.1%,4.97%,35%,4.27%,19.3%,28.7%,72.3%,16.2%,53.9%,14.2%,58.9%,85.7%,90%,83.4%
Nc1nonc1-c1nc2cnccc2n1C1CCCCC1,11.3%,0.8%,5.81%,5%,18%,-5.33%,1.64%,3.99%,39.2%,-0.8%,2.98%,34.3%,78%,23.4%,71.2%,-2.75%,-0.12%,66.1%,90.8%,62.5%
COc1cccc(COc2cc(-n3cnc4ccccc43)sc2C(N)=O)c1,-2.65%,0.26%,1.36%,-0.51%,-0.16%,-4.03%,-1%,0.48%,1.3%,-0.79%,-0.91%,0.34%,-0.09%,-0.5%,-2.7%,-0.21%,-2.08%,1.06%,3.48%,0.09%
CCn1c(-c2nonc2N)nc2c(C#CC(C)(C)O)ncc(OC[C@@H]3CCCN3)c21,-4.39%,0.04%,1.01%,-0.13%,-0.81%,-2.82%,-5.08%,1.88%,9.59%,0.26%,-0.53%,-0.49%,-0.73%,-2.29%,-1.07%,0.4%,-2.07%,9.78%,44.4%,9.2%
COc1cc2c(cc1Nc1nc(Nc3ccsc3C(N)=O)c3cc[nH]c3n1)N(C(=O)CN(C)C)CCC2,-1.3%,3.79%,5.67%,0.94%,-0.24%,5.85%,6.19%,15.6%,72%,1.22%,2.92%,-1.83%,0.58%,-0.31%,4.64%,-0.67%,-2.75%,1.22%,0.89%,1.05%
Cc1cc(-c2ccco2)cc(C)c1/C=C/c1cncc(-c2nn[nH]n2)c1,-1.27%,0.48%,2.4%,0.53%,1.53%,-2.45%,-0.96%,-1.47%,-2.94%,0.27%,0.08%,-0.27%,2.81%,-0.75%,0.15%,-0.1%,-1.43%,0.36%,0.72%,0.5%
COc1cc(C=NNc2ncnc3c2cnn3Cc2ccccc2)ccc1O,2.73%,0.2%,5.23%,2.79%,16.2%,,-0.46%,-0.27%,3.62%,0.25%,9.8%,3.11%,9.48%,3.37%,8.92%,-4.67%,-1.79%,5.54%,19.6%,5.36%
CCn1c(-c2nonc2N)nc2c(C#CCN)ncc(OCCCN)c21,2.11%,-2.32%,-2.14%,1.95%,1.6%,0.56%,-5.81%,1.13%,0.74%,-0.24%,-1.34%,1.67%,4.43%,5.17%,7.49%,-2.75%,-1.66%,0.52%,9.28%,3.41%
NC(=O)c1sc(-n2cnc3cc(C(F)(F)F)ccc32)cc1OCc1ccccc1Br,-2.44%,1.17%,2.92%,0.88%,2.08%,-0.56%,-1.42%,0.89%,0.1%,-0.27%,-0.53%,-0.2%,1.95%,-0.04%,0.72%,1.75%,0.34%,1.61%,2.55%,1.16%
CCn1c(-c2nonc2N)nc2c(C#CC(C)(C)O)ncc(OCC3CCNCC3)c21,1.62%,-1.61%,3.91%,1.05%,5.69%,-0.95%,4.82%,5.25%,29.4%,-2.14%,-1.7%,-3.13%,1.2%,-4.04%,-0.01%,1.35%,1.98%,12.9%,53.9%,11.9%
Fc1ccc(-c2ncn(C3CCNCC3)c2-c2ccnc(Oc3ccccc3)n2)cc1,-2.25%,-3.54%,-2.32%,-3.32%,-2.14%,-6.2%,-4.11%,0.8%,-0.83%,-3.78%,-4.71%,-2.73%,-2.33%,-4.97%,-5.21%,1.43%,0.78%,-1.47%,-2.08%,-2.46%
NS(=O)(=O)c1ccc(-c2ccc3c(NC(=O)C4CC4)n[nH]c3c2)cc1,5.48%,3.11%,6.7%,2.07%,4.41%,13.7%,46.3%,1.09%,-0.2%,0.84%,2.75%,2.37%,5.69%,0.86%,3.29%,1.63%,3.47%,5.27%,8.87%,4.15%

# Reference: ChEMBL document CHEMBL1961873, “Compounds: GSK PKIS; Assays: Nanosyn kinase panel” (2012)
